# Measurements as given in PubChem BioAssay (NCI).
# About 79,000 compounds went through this panel and 15% of them were active in at least one assay; those are over-represented in the sample as a whole. A number with no mark means an inactive call. The source made the active and inactive calls. No stated cut-off is given here; in the data, active means growth inhibition above about 70%; inactive means the rest.
# How the values were obtained:
# [1] = NCI Yeast Anticancer Drug Screen. Data for the rad50 strain (AID 155);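 further: 0% = growth of vehicle-only cultures of the same strain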; details: S. cerevisiae rad50 strain growth inhibition, active compounds read high
# Summary of the method: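 Genetically altered yeast (DNA repair pathway); compound treatment; growth inhibition vs vehicle ctrl.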
# [2] = NCI Yeast Anticancer Drug Screen. Data for the mec2-1 strain (AID 157); details: S. cerevisiae mec2-1 strain, active compounds read high
# Summary of the method: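 Using mec2-1 yeast: add compound, measure growth, express inhibition versus vehicle-treated cultures.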
# [3] = NCI Yeast Anticancer Drug Screen. Data for the sgs1 mgt1 strain (AID 161);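 further: 0% = growth of cultures given vehicle only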; details: S. cerevisiae sgs1 mgt1 strain, active compounds read high
# Summary of the method: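 Compounds are added to genetically altered yeast, and growth is compared with cultures given vehicle alone to give percent inhibition.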
# [4] = NCI Yeast Anticancer Drug Screen. Data for the cln2 rad14 strain (AID 165);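 further: 0% = growth equal to vehicle treated cultures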; details: S. cerevisiae cln2 rad14 strain, active compounds read high
# Summary of the method: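 Yeast strain cln2 rad14, bearing defects in cell cycle control and DNA repair, serves as the test system; values reflect growth inhibition compared with vehicle.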
# [5] = NCI Yeast Anticancer Drug Screen. Data for the bub3 strain (AID 167); details: S. cerevisiae bub3 mutant strain, active compounds read high
# Summary of the method: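 Yeast carrying a defined mutation is treated with each compound, and growth is compared with that of vehicle-exposed cells to give inhibition.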
# [6] = NCI Yeast Anticancer Drug Screen. Data for the mlh1 rad18 strain (AID 175); details: S. cerevisiae mlh1 rad18 strain growth inhibition, active compounds read high
# Summary of the method: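 Steps: expose repair-defective yeast to compound; measure growth; express inhibition against vehicle-treated controls.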
# [7] = at 5.0 µM (retest, dose inferred, filed as 0.5)
# [8] = at 50.0 µM (retest, dose inferred, filed as 5.0)
Structure (SMILES),"growth inhibition [1, 7]","growth inhibition [1, 8]",growth inhibition ([1]; at 50.0 µM),"growth inhibition [2, 7]","growth inhibition [2, 8]",growth inhibition ([2]; at 50.0 µM),"growth inhibition [3, 7]","growth inhibition [3, 8]",growth inhibition ([3]; at 50.0 µM),"growth inhibition [4, 7]","growth inhibition [4, 8]",growth inhibition ([4]; at 50.0 µM),"growth inhibition [5, 7]","growth inhibition [5, 8]",growth inhibition ([5]; at 50.0 µM),"growth inhibition [6, 7]","growth inhibition [6, 8]",growth inhibition ([6]; at 50.0 µM)
COc1ccc2c(c1)CCCN2CCCCCCCCCN1CCCCC1,31%,36%,62%,27%,53%,57.9%,45%,81% (active),82.8% (active),35%,44%,42.4%,45%,76% (active),79.6% (active),47%,63%,69%
O=C1C2C3C=CC(C3)C2C(=O)C2C3C=CC(C3)C12 (configuration not stated),70% (active),96% (active),98.6% (active),58%,98% (active),99.3% (active),65%,99% (active),99% (active),23%,95% (active),88% (active),53%,96% (active),98.9% (active),60%,98% (active),99.2% (active)
COc1ccc2c(c1)C1(C)CCCC(C)(C(=O)O)C1C(Br)C2=O (configuration not stated),6%,91% (active),69.8%,20%,98% (active),46.6%,-12%,97% (active),84% (active),-8%,96% (active),37.4%,6%,96% (active),35.2%,21%,96% (active),72.2% (active)
O=[N+]([O-])c1ccc2nc(-c3ccc(Cl)cc3)[nH]c2c1,0%,91% (active),71.5% (active),-1%,89% (active),72.8% (active),-2%,89% (active),75.4% (active),-6%,83% (active),72.6% (active),1%,95% (active),81.9% (active),-15%,94% (active),78.8% (active)
CC(=O)OCCSCCOC(C)=O,20%,90% (active),76.4% (active),-1%,84% (active),29.4%,6%,88% (active),81% (active),7%,23%,12.2%,7%,88% (active),39%,7%,90% (active),78.3% (active)
CCOC(=O)N1c2ccc3ccccc3c2C=CC1C#N (configuration not stated),0%,6%,96.5% (active),-12%,-5%,97.3% (active),-1%,14%,96.6% (active),-11%,7%,95.5% (active),-18%,-20%,86.3% (active),-2%,-6%,94.7% (active)
CN1C/C(=C\c2ccccc2)C(=O)/C(=C/c2ccccc2)C1,13%,99% (active),54.5%,16%,100% (active),10.2%,19%,99% (active),19%,14%,98% (active),52.5%,10%,99% (active),14.6%,11%,99% (active),21.4%
OC1(c2ccccc2)CN(CCl)CC(c2ccccc2)O1 (configuration not stated),-2%,7%,-10.6%,0%,2%,17.3%,-1%,7%,46%,12%,15%,10.4%,2%,6%,71.8% (active),-2%,7%,47.4%
CCNC(=O)NNc1ncnc2c1c(-c1ccc(Cl)cc1)cn2-c1ccc(C)cc1,-10%,98% (active),96.7% (active),-11%,98% (active),97.7% (active),5%,99% (active),98.3% (active),7%,97% (active),96.5% (active),0%,97% (active),40%,-17%,98% (active),97.2% (active)
